Test results: PubChem BioAssay (EPA / NIEHS)
Inconclusive results are not listed. Calls of active or inactive are those of the source. Rule for the calls, unless noted: active = hit-call score of the fitted dose curve at least 0.9, where 1 is the maximum; inactive = score below 0.9.

Tests used:
[1] = BSK_LPS_SRB: Viability Assessment in the BioMAP Diversity Plus: LPS Assay (AID 2283079); settings: primary human HUVEC with PBMC;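 note: total protein by sulforhodamine B absorbance as a cytotoxicity measure; measured one day after compound addition; fitted in both directions against DMSO so loss or gain of signal counts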
Outline: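 Overt cytotoxicity was gauged by sulforhodamine B total-protein staining in a primary human vascular endothelial and mononuclear cell co-culture 24 h post-dosing. Activity was fitted in both directions relative to DMSO.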

[2] = read-out: Interleukin-1 alpha (IL1a), IL1A (gene 3552); test: BSK_LPS_IL1a: BioMAP Diversity Plus: LPS Assay for Interleukin-1 alpha (IL1a) Biomarker Activity (AID 2283080); settings: primary human HUVEC with PBMC; actives raise or lower the signal
Outline: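 Measured: IL-1 alpha via ELISA at 24 h in LPS-activated human umbilical vein endothelium–PBMC co-culture. Baseline: DMSO, bidirectional fitting.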

[3] = read-out: Monocyte Chemoattractant Protein-1 (MCP1), CCL2 (gene 6347); test: BSK_LPS_MCP1: BioMAP Diversity Plus: LPS Assay for Monocyte Chemoattractant Protein-1 (MCP1) Biomarker Activity (AID 2283081); settings: primary human HUVEC with PBMC; actives raise or lower the signal;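 for AC50: secreted MCP-1 protein quantified by ELISA in culture supernatant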
Outline: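 LPS-stimulated HUVEC/PBMC co-culture; chemical, 24 h; MCP-1 by ELISA; bidirectional fit vs DMSO; cytotoxicity via SRB (0.1% stain, 10% TCA fix, 560 nm) in parallel wells.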

[4] = BSK_LPS_PGE2: BioMAP Diversity Plus: LPS Assay for Prostaglandin E2 (PGE2) Biomarker Activity (AID 2283082); settings: primary human HUVEC with PBMC; actives raise or lower the signal;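 for AC50: secreted prostaglandin E2 measured by ELISA in LPS-stimulated co-culture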
Outline: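 Primary human endothelial cells and blood mononuclear cells, co-cultured with LPS, receive test chemical; PGE2 ELISA follows at 24 h, with SRB-stained parallel cultures flagging cytotoxicity.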

[5] = read-out: Macrophage colony-stimulating factor (MCSF), CSF1 (gene 1435); test: BSK_LPS_MCSF: BioMAP Diversity Plus: LPS Assay for Macrophage colony-stimulating factor (MCSF) Biomarker Activity (AID 2283083); settings: primary human HUVEC with PBMC; actives raise or lower the signal
Outline: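 Compound is added to a human vascular primary co-culture of umbilical vein endothelium and blood mononuclear cells. After 24 h, M-CSF is quantified by ELISA. Signal changes are fitted in both directions against DMSO.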

[6] = read-out: Tissue Factor, F3 (gene 2152); test: BSK_LPS_TissueFactor: BioMAP Diversity Plus: LPS Assay for Tissue Factor Biomarker Activity (AID 2283084); settings: primary human HUVEC with PBMC; actives raise or lower the signal
Outline: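 In this co-culture system of umbilical vein endothelium with PBMC, stimulated with LPS, cell-surface CD142 is detected by ELISA at 24 h. Endpoint values derive from bidirectional fitting, DMSO serving as baseline.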

[7] = read-out: Tumor necrosis factor (Homo sapiens) (UniProt P01375); test: BSK_LPS_TNFa: BioMAP Diversity Plus: LPS Assay for Tumour Necrosis Factor alpha (TNFa) Biomarker Activity (AID 2283085); settings: primary human HUVEC with PBMC; actives raise or lower the signal;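 for AC50: TNFa protein level quantified by ELISA in the co-culture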
Outline: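 ELISA-based TNFa endpoint in a human endothelial–PBMC co-culture sampled 24 h post-exposure. Curves were fitted in both directions using DMSO as baseline of activity.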

CD38, CD38 (gene 952) = test: BSK_SAg_CD38: BioMAP Diversity Plus: SAg Assay for CD38 Biomarker Activity (AID 2283087); settings: primary human HUVEC with PBMC; actives raise or lower the signal
Outline: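 Measures CD38 on a human endothelial/PBMC co-culture driven by SEB and TSST-1, 24 h after compound exposure, using ELISA with fluorescence detection; DMSO defines baseline for bidirectional curve fitting.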

CD40, CD40 (gene 958) = test: BSK_SAg_CD40: BioMAP Diversity Plus: SAg Assay for CD40 Biomarker Activity (AID 2283088); settings: primary human HUVEC with PBMC; actives raise or lower the signal
Outline: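 Fluorescence ELISA read-out of CD40 from umbilical vein endothelium plus peripheral blood mononuclear cells, sampled 24 h after dosing. Values come from bidirectional curve fitting with DMSO as baseline.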

CD69, CD69 (gene 969) = test: BSK_SAg_CD69: BioMAP Diversity Plus: SAg Assay for CD69 Biomarker Activity (AID 2283089); settings: primary human HUVEC with PBMC; actives raise or lower the signal;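 for AC50: cell surface CD69 protein quantified by ELISA with fluorescence detection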
Outline: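 Primary human vascular co-culture (umbilical vein endothelium with peripheral blood mononuclear cells) exposed to test chemical for 24 h. CD69 levels quantified by fluorescence ELISA; DMSO served as negative control for bidirectional fitting.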

[8] = read-out: Monocyte Chemoattractant Protein-1 (MCP1), CCL2 (gene 6347); test: BSK_SAg_MCP1: BioMAP Diversity Plus: SAg Assay for Monocyte Chemoattractant Protein-1 (MCP1) Biomarker Activity (AID 2283090); settings: primary human HUVEC with PBMC; actives raise or lower the signal
Outline: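 Values derive from bidirectional fitting of ELISA-measured MCP1 against DMSO controls. Readings were taken 24 h after dosing human vascular endothelial cells co-cultured with peripheral blood mononuclear cells under superantigen stimulation.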

[9] = read-out: E-selectin (Homo sapiens) (UniProt P16581); test: BSK_SAg_Eselectin: BioMAP Diversity Plus: SAg Assay for Eselectin Biomarker Activity (AID 2283091); settings: primary human HUVEC with PBMC; actives raise or lower the signal
Outline: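 Primary human endothelial cells and peripheral blood mononuclear cells were co-cultured and exposed to chemical for 24 hours. E-selectin levels were then quantified by ELISA, with bidirectional curve fitting normalised to DMSO controls.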

[10] = read-out: Monokine induced gamma interferon (MIG), CXCL9 (gene 4283); test: BSK_SAg_MIG: BioMAP Diversity Plus: SAg Assay for Monokine induced gamma interferon (MIG) Biomarker Activity (AID 2283092); settings: primary human HUVEC with PBMC; actives raise or lower the signal
Outline: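 Endothelial cells and PBMC were co-cultured, exposed to test chemicals, and sampled 24 h later. MIG was measured by ELISA, and responses were fitted in both directions relative to DMSO.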

[11] = BSK_SAg_PBMCCytotoxicity: PBMC Cytotoxicity Assessment in the BioMAP Diversity Plus: SAg Assay (AID 2283093); settings: primary human HUVEC with PBMC;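 note: fitted both ways against DMSO so a hit may be loss or gain of signal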;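 for AC50: PBMC superantigen activated with SEB plus TSST-1 one hour after compound addition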
Outline: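 PBMC viability by Alamar Blue reduction, fluorescence read at 546/580 nm after 6 h dye exposure. Cells were dosed 1 h before SEB plus TSST-1 activation (20 ng/mL final each), then held 90 h; endothelial/PBMC human co-culture.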

[12] = read-out: Interleukin-8 (IL8), CXCL8 (gene 3576); test: BSK_SAg_IL8: BioMAP Diversity Plus: SAg Assay for Interleukin-8 (IL8) Biomarker Activity (AID 2283094); settings: primary human HUVEC with PBMC; actives raise or lower the signal
Outline: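 Primary human endothelial cells with PBMC, exposed 24 h; IL-8 determined by ELISA, analysed bidirectionally relative to DMSO.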

[13] = BSK_SAg_Proliferation: Cell Proliferation Assessment in the BioMAP Diversity Plus: SAg Assay (AID 2283095); settings: primary human HUVEC with PBMC;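 note: relative cell number as total protein by SRB absorbance in sub-confluent culture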
Outline: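 A human primary co-culture of umbilical vein endothelium and blood mononuclear cells receives compound; relative cell number is quantified at 96 h by SRB staining and 560 nm absorbance, with DMSO-referenced bidirectional curve fitting.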

[14] = BSK_SAg_SRB: Viability Assessment in the BioMAP Diversity Plus: SAg Assay (AID 2283096); settings: primary human HUVEC with PBMC;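 note: cells read one day after compound addition; hits may be either gain or loss of signal compared with DMSO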
Outline: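 Compounds were added to a human vascular co-culture of umbilical vein endothelium and PBMC. After 24 h, parallel cultures were fixed with 10% TCA, stained with 0.1% sulforhodamine B and read at 560 nm. Gain or loss of signal was fitted relative to DMSO.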

[15] = target: human CYP19A1, CYP19A1 (gene 1588) (UniProt P11511); test: NVS_ADME_hCYP19A1: NovaScreen (NVS) CYP450-related Enzyme Activity (ADME) Assay for human CYP19A1 (AID 2283098; active = hit-call score of the fitted dose curve at least 0.9, where 1 is the maximum;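 note: potency for inhibitors seen as loss of fluorescent enzyme signal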)
Chain of human CYP19A1, CYP19A1 (gene 1588) (P11511 whole entry, looked up): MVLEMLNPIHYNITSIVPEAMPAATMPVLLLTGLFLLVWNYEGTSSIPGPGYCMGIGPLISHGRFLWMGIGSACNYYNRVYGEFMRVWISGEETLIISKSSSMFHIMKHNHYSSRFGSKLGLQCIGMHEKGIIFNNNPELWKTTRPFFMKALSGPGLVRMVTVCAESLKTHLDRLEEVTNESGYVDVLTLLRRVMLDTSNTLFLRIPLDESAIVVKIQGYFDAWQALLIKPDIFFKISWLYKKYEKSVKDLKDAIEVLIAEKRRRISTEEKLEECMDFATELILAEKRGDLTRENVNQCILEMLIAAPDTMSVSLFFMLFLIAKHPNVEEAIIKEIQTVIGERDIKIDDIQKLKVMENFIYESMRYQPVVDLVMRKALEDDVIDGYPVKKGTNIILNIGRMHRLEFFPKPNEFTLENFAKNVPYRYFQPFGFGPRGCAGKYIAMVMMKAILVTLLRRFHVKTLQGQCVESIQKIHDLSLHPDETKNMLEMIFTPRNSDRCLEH
Outline: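 Fluorescence intensity read-out; activity taken as signal loss relative to acetonitrile vehicle. Extracted enzyme, specific substrate, no cells, 0.5 h exposure. Duplicate single-point screen at 10 uM, then concentration–response follow-up for actives.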

[16] = read-out: Vascular cell adhesion molecule 1 (VCAM1), VCAM1 (gene 7412); test: BSK_LPS_VCAM1: BioMAP Diversity Plus: LPS Assay for Vascular cell adhesion molecule 1 (VCAM1) Biomarker Activity (AID 2283086); settings: primary human HUVEC with PBMC; actives raise or lower the signal
Outline: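 Measured by ELISA: VCAM-1 in LPS-activated HUVEC/PBMC co-cultures 24 h after treatment. Values reflect bidirectional fitting with DMSO as baseline.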

[17] = target: human CYP2A6, CYP2A6 (gene 1548) (UniProt P11509); test: NVS_ADME_hCYP2A6: NovaScreen (NVS) CYP450-related Enzyme Activity (ADME) Assay for human CYP2A6 (AID 2283099; active = hit-call score of the fitted dose curve at least 0.9, where 1 is the maximum)
Chain of human CYP2A6, CYP2A6 (gene 1548) (P11509 whole entry, looked up): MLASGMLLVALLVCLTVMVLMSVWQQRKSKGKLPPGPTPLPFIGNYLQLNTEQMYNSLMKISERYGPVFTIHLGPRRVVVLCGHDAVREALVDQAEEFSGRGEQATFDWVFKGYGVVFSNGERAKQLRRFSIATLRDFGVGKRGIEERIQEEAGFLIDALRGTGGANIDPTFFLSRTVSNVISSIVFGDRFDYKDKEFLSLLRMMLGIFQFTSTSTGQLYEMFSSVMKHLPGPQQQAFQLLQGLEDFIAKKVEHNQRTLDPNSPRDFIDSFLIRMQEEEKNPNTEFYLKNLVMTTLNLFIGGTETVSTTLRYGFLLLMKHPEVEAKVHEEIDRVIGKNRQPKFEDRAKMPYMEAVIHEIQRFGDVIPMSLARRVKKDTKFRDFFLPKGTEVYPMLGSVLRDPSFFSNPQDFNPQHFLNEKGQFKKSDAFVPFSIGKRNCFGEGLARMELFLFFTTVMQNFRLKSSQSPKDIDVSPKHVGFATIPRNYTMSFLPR
Outline: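 Recombinant human CYP2A6 from insect cells was incubated with chemical for 0.5 h and activity read by fluorescence. Single-concentration duplicates at 10 uM preceded concentration-response testing to 20 uM, with activity referenced to acetonitrile.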

Measured: AC50

Chain of E-selectin (Homo sapiens) (P16581 whole entry, looked up): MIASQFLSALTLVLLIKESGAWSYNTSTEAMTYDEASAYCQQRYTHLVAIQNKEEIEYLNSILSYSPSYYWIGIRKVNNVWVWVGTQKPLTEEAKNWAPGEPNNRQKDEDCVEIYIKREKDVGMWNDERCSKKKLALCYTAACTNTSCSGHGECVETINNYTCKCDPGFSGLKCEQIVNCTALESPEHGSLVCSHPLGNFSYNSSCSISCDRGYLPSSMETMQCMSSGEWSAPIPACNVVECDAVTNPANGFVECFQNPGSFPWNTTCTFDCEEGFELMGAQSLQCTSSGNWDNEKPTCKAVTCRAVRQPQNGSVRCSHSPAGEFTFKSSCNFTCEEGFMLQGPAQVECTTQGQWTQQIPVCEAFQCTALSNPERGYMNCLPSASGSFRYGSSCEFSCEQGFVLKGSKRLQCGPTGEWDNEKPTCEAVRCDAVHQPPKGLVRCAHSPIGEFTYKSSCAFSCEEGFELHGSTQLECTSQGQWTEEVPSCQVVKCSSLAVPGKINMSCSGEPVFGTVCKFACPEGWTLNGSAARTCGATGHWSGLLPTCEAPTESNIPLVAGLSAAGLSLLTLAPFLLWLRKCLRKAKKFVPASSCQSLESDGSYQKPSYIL
Chain of Tumor necrosis factor (Homo sapiens) (P01375 whole entry, looked up): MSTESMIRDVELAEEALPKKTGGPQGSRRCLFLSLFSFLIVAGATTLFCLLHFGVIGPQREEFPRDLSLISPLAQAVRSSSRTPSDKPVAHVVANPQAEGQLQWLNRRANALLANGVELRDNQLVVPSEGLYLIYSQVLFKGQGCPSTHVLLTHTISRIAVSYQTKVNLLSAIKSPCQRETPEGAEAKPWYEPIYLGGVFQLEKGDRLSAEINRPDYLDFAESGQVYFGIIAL

CCCCN(CC)c1c([N+](=O)[O-])cc(C(F)(F)F)cc1[N+](=O)[O-]
active: [5] 18.2 µM | CD38, CD38 (gene 952) 27.9 µM | CD40, CD40 (gene 958) 29.1 µM | [9] 27.6 µM | [11] 24.4 µM | [13] 18.9 µM | [15] 1.93 µM
not listed: [16] | [17]
inactive: all other assays above

CCc1cccc(CC)c1N(COC)C(=O)CCl
active: [1] 3.97 µM | [2] 1.06 µM | [5] 13.6 µM | [7] 1.31 µM | CD38, CD38 (gene 952) 28.6 µM | CD69, CD69 (gene 969) 15.4 µM | [8] 29.4 µM | [9] 14.2 µM | [13] 23.6 µM | [14] 20 µM
inactive: [3] | [4] | [6] | [10] | [11] | [12]

CC1=NNC(=O)N(/N=C/c2cccnc2)C1
not listed: [15] | [16] | [17]
inactive: all other assays above

CCC(=O)Nc1ccc(Cl)c(Cl)c1
active: [4] 8.77 µM
not listed: CD40, CD40 (gene 958) | [15] | [16] | [17]
inactive: all other assays above

CSC1=N[C@@](C)(c2ccccc2)C(=O)N1Nc1ccccc1
active: [1] 20 µM | [3] 15.2 µM | [4] 6.96 µM | CD38, CD38 (gene 952) 14.3 µM | CD69, CD69 (gene 969) 11.5 µM | [8] 20 µM | [9] 8.29 µM | [11] 7.23 µM | [12] 8.81 µM | [13] 9.67 µM
inactive: [2] | [5] | [6] | [7] | [16] | [10] | [14]

C[Si](Cn1cncn1)(c1ccc(F)cc1)c1ccc(F)cc1
active: [4] 1.62 µM | [5] 14.7 µM | CD38, CD38 (gene 952) 29.9 µM | [8] 28.9 µM | [9] 19.8 µM | [12] 16.8 µM | [13] 22.5 µM | [15] 3.78 µM | [17] 1.75 µM
not listed: CD40, CD40 (gene 958) | [16]
inactive: all other assays above
